The list is not random: actives were taken first. Their share in the collection is about 9.2%.
ELG1 genotoxic: induces genotoxicity in HEK293T cells with luciferase-tagged ELG1; Potency, µM (highest dose often 46 µM), most hits filed as activators; HEK293T ELG1-luciferase reporter, luminescence, 16 h; AID 504466; actives 1.3% (n = 330,000); further: nearly all actives have a fitted effect of over 60% in size
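Quantitative HTS format in 1536-well plates. HEK293T ELG1-luciferase reporter cells receive test compound and are incubated 16 hr at 37 °C, 5% CO2; ONE-Glo added, 30 min room temperature, then luminescence read.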
Rab9 prom act: Rab9 promoter activation; actives 2.8% (n = 320,000); Huh7 Rab9 promoter-luciferase reporter, luminescence, 24 h; Potency, µM (top dose mostly 9.22 µM), usual class: activators; AID 485297; further: nearly all actives have a fitted effect of over 60% in size
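Cells were plated at 1500 per well in reduced-serum medium with 10% FBS and left 2 h. Compound in DMSO was then added for 24 h at 37 °C. Reporter signal was read by luminescence after 10 min with luciferase detection reagent.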
ELG1 DNA repair: ELG1-dependent DNA repair inhibition. Potency, µM (series often up to 46.1 µM), usual class: inhibitors. HEK293T ELG1-luciferase reporter, luminescence, 16 h; DNA damage induced by 5-fluorouridine. actives 2.3% (n = 330,000); further: nearly all actives have a fitted effect of over 55% in size
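Reporter activity after DNA damage by 5-fluorouridine is monitored. Compound-treated cells incubate 16 hr at 37 °C, then ONE-Glo is added for 30 min before luminescence reading.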
FLuc modulator: firefly luciferase modulation, counter-screen for miR-21 project; Potency, µM (highest dose often 57.5 µM), most hits filed as inhibitors; actives 6.9% (n = 360,000); purified FLuc, Km substrates, luminescence inhibition; P08659; further: nearly all actives have a fitted effect of over 55% in size
Target sequence (P08659 whole entry, looked up): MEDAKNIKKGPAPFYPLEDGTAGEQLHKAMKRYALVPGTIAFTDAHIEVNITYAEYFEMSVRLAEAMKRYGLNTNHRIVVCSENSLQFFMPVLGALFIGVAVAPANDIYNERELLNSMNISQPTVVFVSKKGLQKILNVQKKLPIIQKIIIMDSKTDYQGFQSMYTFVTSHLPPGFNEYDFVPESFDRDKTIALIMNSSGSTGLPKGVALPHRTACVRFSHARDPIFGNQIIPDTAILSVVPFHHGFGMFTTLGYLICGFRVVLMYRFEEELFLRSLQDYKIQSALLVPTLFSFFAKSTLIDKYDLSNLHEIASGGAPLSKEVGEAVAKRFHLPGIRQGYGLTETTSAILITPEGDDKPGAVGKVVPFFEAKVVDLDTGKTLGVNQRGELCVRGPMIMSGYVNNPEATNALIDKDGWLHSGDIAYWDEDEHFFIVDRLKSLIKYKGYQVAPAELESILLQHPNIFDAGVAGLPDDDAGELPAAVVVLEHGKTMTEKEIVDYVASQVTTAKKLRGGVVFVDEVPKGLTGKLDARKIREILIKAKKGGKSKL
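Purified P. pyralis luciferase, 10 nM final, with Km-level 10 uM D-luciferin and 10 uM ATP in 50 mM Tris acetate pH 7.5, 10 mM Mg acetate, 0.01% Tween-20, 0.05% BSA; 6-point qHTS titration about 60 µM downward; luminescence read.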
SMN2 splice enh: SMN2 splice variant enhancement; HEK293 SMN2-luciferase splicing reporter, luminescence, 30-36 h; Potency, µM (titrated, usually from 46.1 µM), hits mostly activators; actives 2.8% (n = 210,000); AID 1458; further: nearly all actives have a fitted effect of over 55% in size
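qHTS luciferase splicing reporter: luminescence rises when SMN2 exon 7 is included in transfected HEK293 cells. Compound exposure lasted 30-36 h at 37C, with 4.5 mM final sodium butyrate as control, followed by a ONE-Glo read.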
NPC1 promoter act: activates the NPC1 promoter; Huh7 NPC1 promoter luciferase reporter, 24 h; Potency, µM (titrated, usually from 9.22 µM), usual class: activators; actives 2.4% (n = 320,000); further: nearly all actives have a fitted effect of over 60% in size
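Stable NPC1-promoter luciferase Huh7 line; cpd (DMSO) 24 h, 37 °C, 5% CO2; Amplite luciferase reagent 10 min RT; luminescence readout. qHTS format.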
Numbers stand for hits; i = inactive; ? = inconclusive; nt = not tested or not shown; [ ] = dose if it differs, or a comment. The call rests on the fitted dose curve; in most records, active means well fitted curve in the direction sought with a large enough effect; inconclusive means small, poorly fitted or top-dose-only effect, or another doubt; inactive means no such curve, though single readings can be large; an effect the other way counts as inactive or inconclusive.

SMILES | ELG1 genotoxic | Rab9 prom act | ELG1 DNA repair | FLuc modulator | SMN2 splice enh | NPC1 promoter act
O=C(CCC1COc2ccccc2O1)NCC1COc2ccccc2O1 (stereo not given) | i | i | i | i | i | i
c1cc2[nH]snc2c2nc(C3CC3)nc12 | i | i | 5.8µM | ? | i | i
CC1(C)Cc2nc3sc(C(=O)NCCO)c(N)c3cc2CO1 | i | i | ? | 27µM | ? | i
CCOC(=O)c1cc2c(=O)n3ccccc3nc2n(CC2CCCO2)c1=NC(=O)c1cccc(C(F)(F)F)c1 (stereo not given) | nt | nt | nt | i | i | nt
COc1ccc(CCNC(=O)C2CCCN(c3nc4c(C)cc(C)cc4s3)C2)cc1OC (stereo not given) | nt | nt | nt | ? | 2.8µM | nt
Cc1cc(Nc2ccc(N(C)C)cc2)n2ncnc2n1 | i | i | ? | 17µM | nt | i
COc1ccc2nc(NC(=O)CSCC(=O)Nc3cc(C)on3)sc2c1 | ? | 5µM | ? | 17µM | nt | ?
Cc1[nH]c2ccccc2c1/C=N/Nc1nncn1N | ? | ? | ? | 2.1µM | i | i
O=C(COC(=O)/C=C/c1cccc(F)c1)NC(=O)NC1CCCC1 | i | nt | i | nt | nt | nt
CCOc1ccccc1C(=O)Nc1ccc(NC(=O)c2ccccc2)cc1 | i | i | i | i | nt | i
Nc1nc(Nc2cccc(F)c2)nc2ccccc12 | ? | 2.24µM | ? | 5.36µM | ? | 1.26µM
CCCCn1c(SCC(=O)c2ccc3c(c2)NC(=O)CO3)nc2cc(S(N)(=O)=O)ccc21 | i | i | 16.4µM | i | i | i
CC(=O)Nc1ccc(S(=O)(=O)N2CCC(c3nc4ccccc4[nH]3)CC2)cc1 | i | i | i | i | i | i
CCCCOc1ccc(CNC(=O)C2CCN(c3nnc(-n4cccc4CNc4ccc(C)cc4)s3)CC2)cc1 | nt | nt | nt | i | i | nt
Cc1oc(-c2ccc(Cl)cc2)nc1CN1CCCC(C(=O)NCc2ccccn2)C1 (stereo not given) | i | i | ? | i | i | i
c1csc(-c2ncc3ccccn23)c1 | ? | i | ? | ? | i | i
COc1ccc(NS(=O)(=O)c2ccc3[nH]c4c(c3c2)CCCC4)cc1OC | nt | nt | nt | i | nt | nt
Cc1cc(C)c(C(=O)COC(=O)c2nn(C)c(=O)c3ccccc23)cc1C | i | i | ? | 11µM | nt | i
CCOC(=O)C1(Cc2ccccc2)CCCN(C(=O)c2cnn(CC)c2)C1 (stereo not given) | ? | 3.98µM | ? | 15.1µM | nt | ?
C[C@@H](NC(=O)[C@@H]1Cc2ccccc2CN1)C(=O)Nc1ccc2c(c1)OCCO2 | ? | i | ? | 21µM | nt | i
NS(=O)(=O)c1ccc(CCNC(=O)COC(=O)CCc2ccccc2)cc1 | i | i | i | i | i | i
Cc1ccc(OCCOc2ccc(Br)cc2)c([N+](=O)[O-])n1 | ? | ? | ? | 9.5µM | 11µM | ?
COC(=O)c1ccc(OCC2c3cc(OC)c(OC)cc3CCN2C(=O)c2cccc(C)c2)cc1 (stereo not given) | nt | nt | nt | i | nt | nt
COc1ccc(OC)c(CCNC(=O)CC2(CC3=NS(=O)(=O)c4ccccc4N3)CCCC2)c1 | i | i | ? | i | nt | i
NC(=S)N/N=C/c1ccc(-c2ccc(SC(F)F)cc2)o1 | i | i | ? | 24µM | nt | i
SMILES | ELG1 genotoxic | Rab9 prom act | ELG1 DNA repair | FLuc modulator | SMN2 splice enh | NPC1 promoter act
Cc1oc(-c2ccc(-c3ccccc3)cc2)nc1CN(C)C1CCOC1 (stereo not given) | ? | ? | ? | 9.5µM | nt | ?
COc1ccc2cc(CN(CC3CCCO3)C(=S)Nc3ccccc3)c(=O)[nH]c2c1 (stereo not given) | i | i | 8.2µM | i | nt | i
CCOC(=O)/C(C#N)=C/Nc1ccccc1OC | ? | 2.2µM | ? | 6.7µM | ? | 3.2µM
O=C(NCc1nc(-c2ccc(Cl)cc2)no1)c1ccc2c(c1)OCO2 | i | i | i | i | nt | i
Cc1ccc(C(=O)N2CCc3cc(CNS(=O)(=O)c4ccc(Cl)s4)ccc32)cc1 | nt | nt | nt | i | nt | nt
COc1cc([N+](=O)[O-])cc(/C=N/NC(=O)c2cc(-c3ccccc3)nc3ccccc23)c1O | ? | i | ? | ? | nt | i
O=C(CN1C(=O)COc2ccccc21)NCCc1ccc(Cl)cc1 | nt | nt | nt | i | nt | nt
CCOC(=O)N1CCc2c(sc(NCc3cccc(F)c3)c2C(=O)Nc2ccc(OC)cc2OC)C1 | nt | nt | nt | 15.1µM | nt | nt
COc1ccc2c(c1)CC(C(=O)NCCCN1CCN(c3ccc(F)cc3)CC1)CO2 (stereo not given) | nt | nt | nt | i | nt | nt
CCOc1ccc(C(=O)Nc2cccc(C(=O)O)c2)cc1Cl | i | ? | ? | 0.24µM | 0.56µM | ?
Cc1cccc(C(=O)Nc2sc(-c3ccccc3)cc2C(=O)O)c1 | ? | ? | ? | 11µM | nt | 2.5µM
O=C1OCCC1Sc1nnnn1-c1ccc(Cl)cc1 (stereo not given) | i | i | i | 10.7µM | nt | i
Cc1ccc(O)c(N=Cc2sc3ccccc3c2Cl)c1 | i | i | ? | 1.5µM | i | i
CCCCOC(=O)c1ccc(NC(=O)c2cc(Cl)c(Cl)cc2C(=O)O)cc1 | i | i | i | 21µM | nt | i
CS(=O)(=O)c1ccc(-c2cccc(NC(=O)COc3ccc(Cl)cc3)c2)nn1 | i | i | ? | i | nt | i
O=C1c2ccccc2CN1CCSC(=S)N1CCSCC1 | i | 3.2µM | ? | 24µM | i | ?
O=C(O)c1ccc(COc2ccc(CO)cc2Cl)cc1 | 9.2µM | 4.47µM | ? | 5.36µM | ? | ?
Cc1nc(NC(=O)c2ccccc2)sc1-c1csc(Nc2cccc(Cl)c2)n1 | i | i | ? | ? | i | i
O=C(Nc1cc(Cl)ccc1Cl)c1cc2nc(-c3ccc4c(c3)OCO4)cc(C(F)(F)F)n2n1 | nt | nt | nt | i | i | nt
N/C(=N\OC(=O)N1CCOCC1)c1ccc(Br)cc1 | i | ? | ? | ? | i | ?
O=C(NCCCCc1ccccc1)c1nn(-c2ccccc2)nc1CO | nt | nt | nt | i | i | nt
C/C(=N\NC(=O)c1cccc(N/N=C(\C)c2ccco2)c1)c1ccco1 | i | ? | ? | 13µM | i | i
C/C(=N\NC(=O)c1ccccc1OCCOc1ccccc1)c1ccccc1F | i | i | 18µM | ? | nt | i
O=C(Nc1nccs1)c1ccc([N+](=O)[O-])cc1 | i | i | ? | i | nt | ?
COc1ccc(-c2cc3ccccc3[nH]2)cc1 | ? | 2µM | ? | 4.8µM | nt | 3.5µM
Cc1ccc(C(C)C)c(OCC(=O)N2CCC(c3nc4ccccc4o3)CC2)c1 | nt | nt | nt | i | nt | nt
CCCC(=O)Nc1cc(-c2nc3ncccc3o2)ccc1C | i | i | i | i | i | i
CCCc1nnc(NC(=O)c2cccc(OC)c2)s1 | ? | 4.5µM | ? | 24µM | ? | 3.2µM

High-throughput results deposited in PubChem by National Center for Advancing Translational Sciences (NCATS).
